The panel holds about 83,000 compounds, 20% with a hit somewhere; the sample as a whole holds those more often.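 Each cell line was grown in a 96-well plate and treated with one concentration of compound for 48 hours. Values below 10 were considered active.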 Active and inactive are the calls of the source.
Legend:
Test in all cases: NCI-60 one-dose screen, 48 h (100 = growth as untreated, 0 = no growth, -100 = all killed)
Settings in all cases: 10 µM unless noted
HCT-15 colon = system: HCT-15 colon
HT29 colon = system: HT29 colon
SNB-75 CNS = system: SNB-75 CNS
SNB-19 CNS = system: SNB-19 CNS
U251 CNS = system: U251 CNS
PC-3 prostate = system: PC-3 prostate
SK-MEL-5 melanoma = system: SK-MEL-5 melanoma
UACC-62 melanoma = system: UACC-62 melanoma
LOX IMVI melanoma = system: LOX IMVI melanoma
SK-MEL-28 melanoma = system: SK-MEL-28 melanoma
SK-MEL-2 melanoma = system: SK-MEL-2 melanoma
EKVX NSCLC = system: EKVX NSCLC
SN12C renal = system: SN12C renal
UO-31 renal = system: UO-31 renal
TK-10 renal = system: TK-10 renal
ACHN renal = system: ACHN renal
CAKI-1 renal = system: CAKI-1 renal
A498 renal = system: A498 renal
CCRF-CEM leukemia = system: CCRF-CEM leukemia
MOLT-4 leukemia = system: MOLT-4 leukemia

Measured: growth

C=C1CC[C@@]2(C#N)[C@H]3[C@H](CC[C@@H]2C)[C@@H](C)C[C@@H](CC(C)(C)C#N)[C@H]13
inactive: HCT-15 colon 43.6% | HT29 colon 46.8% | SNB-75 CNS 44.6% | SNB-19 CNS 56.4% | U251 CNS 46.4% | PC-3 prostate 23.2% | SK-MEL-5 melanoma 37.5% | UACC-62 melanoma 43.5% | LOX IMVI melanoma 26.6% | SK-MEL-28 melanoma 60.3% | SK-MEL-2 melanoma 61.3% | EKVX NSCLC 32.9% | SN12C renal 60.7% | UO-31 renal 14% | TK-10 renal 50.6% | ACHN renal 28% | CAKI-1 renal 19% | A498 renal 51.1% | CCRF-CEM leukemia 22% | MOLT-4 leukemia 29.3%

NS(=O)(=O)c1ccc(-n2nc(C(=O)N/N=C\c3ccc(F)cc3)cc2-c2ccc(Br)cc2)cc1
inactive: HCT-15 colon 54.3% | HT29 colon 66.4% | SNB-75 CNS 37.4% | SNB-19 CNS 83% | U251 CNS 89% | PC-3 prostate 72.2% | SK-MEL-5 melanoma 87.2% | UACC-62 melanoma 64.4% | LOX IMVI melanoma 74.9% | SK-MEL-28 melanoma 77.8% | SK-MEL-2 melanoma 80% | EKVX NSCLC 72.7% | SN12C renal 92.7% | UO-31 renal 75% | TK-10 renal 121% | ACHN renal 88.2% | CAKI-1 renal 41.8% | A498 renal 31.9% | CCRF-CEM leukemia 74.8% | MOLT-4 leukemia 80.4%

CCOc1ccc2nc(SCc3nc4n(n3)S(=O)(=O)c3ccccc3N4C)sc2c1
active: SNB-75 CNS -15% | SK-MEL-5 melanoma -23.9% | UO-31 renal -46.3% | TK-10 renal -8.01% | ACHN renal 4.84% | CAKI-1 renal -39.5% | A498 renal -25.8% | CCRF-CEM leukemia 3.93% | MOLT-4 leukemia 4.81%
inactive: HCT-15 colon 26.9% | HT29 colon 62.3% | SNB-19 CNS 30.6% | U251 CNS 16.3% | PC-3 prostate 19.5% | UACC-62 melanoma 25.9% | LOX IMVI melanoma 19.8% | SK-MEL-28 melanoma 45.7% | SK-MEL-2 melanoma 17.9% | EKVX NSCLC 14% | SN12C renal 22.2%

CCOC(=O)Cn1c(C)c(/C=N/NC(=O)c2cc3c(ccc4ccccc43)o2)c2ccccc21
inactive: HCT-15 colon 11% | SNB-19 CNS 18% | U251 CNS 15.9% | PC-3 prostate 10.5% | UACC-62 melanoma 35.4% | LOX IMVI melanoma 24.9% | SK-MEL-28 melanoma 45.2% | SK-MEL-2 melanoma 44.1% | EKVX NSCLC 41.1% | SN12C renal 34.4% | UO-31 renal 40.2% | TK-10 renal 58.8% | ACHN renal 28.4% | CAKI-1 renal 47.1% | CCRF-CEM leukemia 11.3% | MOLT-4 leukemia 18.7%
active: HT29 colon 3.63% | SNB-75 CNS 2.97% | SK-MEL-5 melanoma 7.35% | A498 renal -6.48%

Cn1cc(-c2ccc3cc(-c4ccc(CC(=O)Nc5cc(C(C)(C)C)nn5C)cc4)cnc3c2)cn1
inactive: HT29 colon 22.6% | SNB-19 CNS 29.2% | U251 CNS 20.1% | LOX IMVI melanoma 14.1% | SK-MEL-28 melanoma 16.7% | EKVX NSCLC 23.5% | TK-10 renal 15.8% | CCRF-CEM leukemia 23% | MOLT-4 leukemia 13.2%
active: HCT-15 colon 5.84% | SNB-75 CNS 3.79% | PC-3 prostate 3.81% | SK-MEL-5 melanoma -35.4% | UACC-62 melanoma -16.6% | SK-MEL-2 melanoma -38.4% | SN12C renal 5.18% | UO-31 renal 1.27% | ACHN renal 3.05% | CAKI-1 renal 0.564% | A498 renal -18.5%

COc1cc2cc(Oc3ccc(NC(=O)Nc4ccc(Cl)c(Cl)c4)cc3)c(C)nc2cc1OCCN1CCOCC1
inactive: HCT-15 colon 88.9% | HT29 colon 90.1% | SNB-75 CNS 92.9% | SNB-19 CNS 90.5% | U251 CNS 96.6% | PC-3 prostate 76.7% | SK-MEL-5 melanoma 50.8% | UACC-62 melanoma 77.8% | LOX IMVI melanoma 93.5% | SK-MEL-28 melanoma 101% | SK-MEL-2 melanoma 107% | EKVX NSCLC 66.4% | SN12C renal 91.5% | UO-31 renal 83.9% | TK-10 renal 124% | ACHN renal 93.4% | CAKI-1 renal 87.5% | A498 renal 72.8% | CCRF-CEM leukemia 65% | MOLT-4 leukemia 62.7%

CCN(CC)S(=O)(=O)c1ccc(NC(=O)CSc2nnc(C)n2-c2ccccc2)cc1
inactive: HCT-15 colon 113% | HT29 colon 111% | SNB-75 CNS 98.5% | SNB-19 CNS 102% | U251 CNS 104% | PC-3 prostate 95.2% | SK-MEL-5 melanoma 105% | UACC-62 melanoma 92.8% | LOX IMVI melanoma 102% | SK-MEL-28 melanoma 108% | SK-MEL-2 melanoma 92.5% | EKVX NSCLC 107% | SN12C renal 98.1% | UO-31 renal 80.8% | TK-10 renal 126% | ACHN renal 98.7% | CAKI-1 renal 106% | A498 renal 107% | CCRF-CEM leukemia 97.9% | MOLT-4 leukemia 96.2%

C=C1CC[C@H](C(C)C)[C@@H]2[C@H]1[C@H]1CC(=C)[C@@H](O)CC[C@@](C)(O)[C@@H]2O1
inactive: HCT-15 colon 107% | HT29 colon 101% | SNB-75 CNS 88.1% | SNB-19 CNS 91.5% | U251 CNS 106% | PC-3 prostate 89.9% | SK-MEL-5 melanoma 100% | UACC-62 melanoma 92.8% | LOX IMVI melanoma 93.8% | SK-MEL-28 melanoma 105% | SK-MEL-2 melanoma 80.9% | EKVX NSCLC 98.1% | SN12C renal 109% | UO-31 renal 82.6% | TK-10 renal 103% | ACHN renal 95.8% | CAKI-1 renal 95.1% | A498 renal 89.3% | CCRF-CEM leukemia 94% | MOLT-4 leukemia 119%

Source: PubChem BioAssay (NCI)
